# Laboratory results as given in article PMC5515408, “Sequence-specific DNA binding by MYC/MAX to low-affinity non-E-box motifs”.
# Over roughly 4,500 sequences, “log2 normalized fluorescence” has its median near -0.34; the highest 2% begin near 3.3. The entries come from a sample that favours the highest values as a whole.
# Molecular target: MAX:MAX (p21) (human, UniProt P61244-2 1-151)
# Experiment: protein-binding microarray (anti-MAX antibody); PBM: 15 mM Tris-HCl pH 7.5, 100 mM KCl, 0.075% NP40, 7.5 mM beta-mercaptoethanol, 375 ng/ul BSA, 8 ng/ul poly(dA-dT):(dA-dT), 550 ng complex, 60 min, room tempe; high values mean tight binding
# Conditions: protein: recombinant; tags: 6xHis; chain copies: 2; label: 3' end of printed strand (linker) attached to glass slide; dsDNA, one strand shown
# How it was run: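 Recombinant His-tagged human MYC:MAX or MAX:MAX dimers (550 ng, expressed in E. coli) were incubated for 60 min at room temperature in Tris-KCl buffer, pH 7.5, with NP40, BSA and poly(dA-dT) competitor. The custom Agilent glass array held ~5000 unique 12-nt sequences, each spotted in triplicate and made double-stranded by primer extension. Bound protein was detected with anti-MAX and secondary antibodies and scanned at 543 nm. Binding is reported as log2 normalized fluorescence.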
# Chain of MAX:MAX (p21) (P61244 other isoform, or with tags, fused parts or gaps): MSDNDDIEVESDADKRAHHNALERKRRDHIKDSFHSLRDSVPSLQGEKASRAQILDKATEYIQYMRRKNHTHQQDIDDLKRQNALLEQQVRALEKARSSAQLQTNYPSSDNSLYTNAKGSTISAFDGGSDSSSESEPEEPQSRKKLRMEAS
row,Sequence,binding signal
1,CCGGCGATCACGTGGTATTAATAGCTAAGATTACTATATCGACG,3.19 log2 normalized fluorescence
2,CCGGCTGACGCCGTGTATTAATAGCTAAGATTACTATATCGACG,0.693 log2 normalized fluorescence
3,CCGGCTGACACGTGGTCTTAATAGCTAAGATTACTATATCGACG,3.21 log2 normalized fluorescence
4,CCGGCTGAATGTCTGTATTAATAGCTAAGATTACTATATCGACG,0.29 log2 normalized fluorescence
5,CCGGCGGCCACGTGGTATTAATAGCTAAGATTACTATATCGACG,3.16 log2 normalized fluorescence
6,CCGGCTCACACGAGGTTTTAATAGCTAAGATTACTATATCGACG,3.32 log2 normalized fluorescence
7,CCGGCTGATCCTACGTATTAATAGCTAAGATTACTATATCGACG,-0.737 log2 normalized fluorescence
8,CCGGCGGACACGTGGTATTAATAGCTAAGATTACTATATCGACG,3.33 log2 normalized fluorescence
9,CCGGCTGAGTCCTCGTATTAATAGCTAAGATTACTATATCGACG,-0.692 log2 normalized fluorescence
10,CCGGCTGAACTCGGGTATTAATAGCTAAGATTACTATATCGACG,-0.618 log2 normalized fluorescence
11,CCGGCTGAAGCCCGGTATTAATAGCTAAGATTACTATATCGACG,-0.644 log2 normalized fluorescence
12,CCGGCGGGCACGTGGTATTAATAGCTAAGATTACTATATCGACG,3.35 log2 normalized fluorescence
13,CCGGCAGACACGAGGTATTAATAGCTAAGATTACTATATCGACG,3.44 log2 normalized fluorescence
14,CCGGCGCACACGTGGTATTAATAGCTAAGATTACTATATCGACG,3.29 log2 normalized fluorescence
15,CCGGCCGCCACGTGGTCTTAATAGCTAAGATTACTATATCGACG,3.44 log2 normalized fluorescence
16,CCGGCTCACACGTGGTATTAATAGCTAAGATTACTATATCGACG,3.33 log2 normalized fluorescence
17,CCGGCTGAACGCAAGTATTAATAGCTAAGATTACTATATCGACG,0.234 log2 normalized fluorescence
18,CCGGCAGAAACGTGTTATTAATAGCTAAGATTACTATATCGACG,2.96 log2 normalized fluorescence
19,CCGGCAGACACGTGATCTTAATAGCTAAGATTACTATATCGACG,3.05 log2 normalized fluorescence
20,CCGGCTGACATCCCGTATTAATAGCTAAGATTACTATATCGACG,0.192 log2 normalized fluorescence
21,CCGGCTGAGTGTCGGTATTAATAGCTAAGATTACTATATCGACG,-0.348 log2 normalized fluorescence
22,CCGGCTAGCACGTGGCATTAATAGCTAAGATTACTATATCGACG,3.24 log2 normalized fluorescence
23,CCGGCTGACGCCTAGTATTAATAGCTAAGATTACTATATCGACG,-0.368 log2 normalized fluorescence
24,CCGGCACGCACGTGGTATTAATAGCTAAGATTACTATATCGACG,3.29 log2 normalized fluorescence
25,CCGGCTGACACGTAGCATTAATAGCTAAGATTACTATATCGACG,1.7 log2 normalized fluorescence
26,CCGGCTGACACGTGAGTTTAATAGCTAAGATTACTATATCGACG,3.25 log2 normalized fluorescence
27,CCGGCTGACACGTTGTCTTAATAGCTAAGATTACTATATCGACG,3.12 log2 normalized fluorescence

row,Sequence,binding signal
1,CCGGCTGATTACGTGTATTAATAGCTAAGATTACTATATCGACG,0.238 log2 normalized fluorescence
2,CCGGCTGACGGGCGGTATTAATAGCTAAGATTACTATATCGACG,-0.202 log2 normalized fluorescence
3,CCGGCTGATACATAGTATTAATAGCTAAGATTACTATATCGACG,-0.533 log2 normalized fluorescence
4,CCGGCGGACCCGTGGTATTAATAGCTAAGATTACTATATCGACG,2.46 log2 normalized fluorescence
5,CCGGCTGACATAGCGTATTAATAGCTAAGATTACTATATCGACG,-0.366 log2 normalized fluorescence
6,CCGGCTGACGTATCGTATTAATAGCTAAGATTACTATATCGACG,-0.167 log2 normalized fluorescence
7,CCGGCAGACACTTTGTATTAATAGCTAAGATTACTATATCGACG,0.324 log2 normalized fluorescence
8,CCGGCTGATGGTCTGTATTAATAGCTAAGATTACTATATCGACG,0.348 log2 normalized fluorescence
9,CCGGCACCCACGTGGTATTAATAGCTAAGATTACTATATCGACG,3.35 log2 normalized fluorescence
10,CCGGCTGCCACGACGTATTAATAGCTAAGATTACTATATCGACG,1.79 log2 normalized fluorescence
11,CCGGCCTTCACGTGGTATTAATAGCTAAGATTACTATATCGACG,3.1 log2 normalized fluorescence
12,CCGGCTGATCTCACGTATTAATAGCTAAGATTACTATATCGACG,-0.038 log2 normalized fluorescence
13,CCGGCTGACACGTTGTTTTAATAGCTAAGATTACTATATCGACG,3.22 log2 normalized fluorescence
14,CCGGCTGAGACCCTGTATTAATAGCTAAGATTACTATATCGACG,-0.583 log2 normalized fluorescence
15,CCGGCCTACACGTGGTATTAATAGCTAAGATTACTATATCGACG,3.31 log2 normalized fluorescence
16,CCGGCTGACAGACCGTATTAATAGCTAAGATTACTATATCGACG,0.179 log2 normalized fluorescence
17,CCGGCTGAATCCCAGTATTAATAGCTAAGATTACTATATCGACG,-0.681 log2 normalized fluorescence
18,CCGGCTGAGGTGGTGTATTAATAGCTAAGATTACTATATCGACG,-0.0636 log2 normalized fluorescence
19,CCGGCCGACACGTGGTATTAATAGCTAAGATTACTATATCGACG,3.12 log2 normalized fluorescence
20,CCGGCCGGCACGTGGTGTTAATAGCTAAGATTACTATATCGACG,3.21 log2 normalized fluorescence
21,CCGGCTGATCGTCAGTATTAATAGCTAAGATTACTATATCGACG,-0.695 log2 normalized fluorescence
22,CCGGCTTATACGTGATATTAATAGCTAAGATTACTATATCGACG,0.467 log2 normalized fluorescence
23,CCGGCTTACGCGTGGTATTAATAGCTAAGATTACTATATCGACG,3.27 log2 normalized fluorescence
24,CCGGCTGAACCCTCGTATTAATAGCTAAGATTACTATATCGACG,0.0153 log2 normalized fluorescence
25,CCGGCCGACACGGCGTATTAATAGCTAAGATTACTATATCGACG,0.94 log2 normalized fluorescence
26,CCGGCAGACACTTAGTATTAATAGCTAAGATTACTATATCGACG,0.466 log2 normalized fluorescence
